The list is not random: actives were taken first. Their share in the collection is about 19%.
HT1080 IDH1KD tx: toxicity to HT-1080 IDH1 knockdown cells (counter line); HT-1080 IDH1 knockdown viability, ATP luminescence, 48 h; Potency, µM (top dose mostly 46.1 µM), inactives show at the highest dose activity, negative = toxicity, usual class: cytotoxic; 360,000 compounds, 2% hits; AID 686971;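 also: potency is read from the fitted curve at half-maximal effect; 0% = DMSO wells and -100% = cell-free medium wells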
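HT-1080-IDH1KD cells (IDH1 knocked down), 750/well in RPMI with 5% FBS, treated with compound 48 h at 37 degrees C. Viability by CellTiter-Glo luminescence, normalised to DMSO and no-cell wells; concentration-response curves classed.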
IL-1B inflam inh: blocks inflammasome-driven IL-1 beta release; AID 743279; activity change, % at 57.5 µM; THP-1 LPS/ATP IL-1B secretion, AlphaLISA, 16 h; active compounds read low; 360,000 compounds, 4.7% hits; in the data active = activity change below about -50%; inconclusive = mostly about -30% to -49%
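Secreted IL-1B measured by AlphaLISA bead assay after 16 h compound exposure of THP-1 cells; compounds (final up to 57.5 uM) added 1 h before LPS (250 ng/mL) and ATP (1.25 mM) stimulation; lower signal means less secretion.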
TDP1 cell CPT: growth inhibition of DT40 Tdp1-/-;hTDP1 cells with camptothecin (screen for TDP1 inhibitors); chicken DT40 Tdp1-/-;hTDP1 cells + 20 nM CPT, ATP luminescence, 48 h; Potency, µM (series often up to 46.2 µM), for the others: at the highest dose activity change, negative = growth inhibition, usual class: inhibitors; 420,000 compounds, 12% hits; AID 686979; also: potency is read from the fitted curve at half-maximal effect; nearly all actives have a fitted effect of over 55% in size
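Chicken DT40 Tdp1-/- cells complemented with human TDP1, 400 cells/well, exposed to compounds plus 20 nM camptothecin for at least 48 h at 37 C; viability read as ATP content by CellTiter-Glo luminescence.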
HT1080NT lethal: kills 2HG-producing HT-1080-NT fibrosarcoma cells. 360,000 compounds, 1.6% hits. Potency, µM (doses to about 46.1 µM), inactives show top-dose activity, negative = less viability, actives largely listed as cytotoxic. HT-1080-NT fibrosarcoma viability, CellTiter-Glo ATP luminescence, 48 h;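 also: NT is the 2HG producing partner of a matched IDH1 knockdown line; potency is read from the fitted curve at half-maximal effect; 0% = DMSO-treated cells and -100% = media-only wells without cells; nearly all actives have a fitted effect of over 55% in size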
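Read-out is CellTiter-Glo luminescence after 10 minutes at room temperature, following 48 hours' compound treatment of HT-1080-NT cells (750 cells/well, RPMI, 5% FBS, 37 degrees C).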
TDP1 cell noCPT: qHTS for Inhibitors of human tyrosyl-DNA phosphodiesterase 1 (TDP1): qHTS in cells in absence of CPT. 420,000 compounds, 15% hits. AID 686978, 2013. DT40 Tdp1-/- hTDP1 cells, no CPT, ATP luminescence, 48 h. Potency, µM (highest dose often 46.2 µM), for inactives: at the highest dose activity change, negative = growth inhibition, hits mostly inhibitors; also: potency is read from the fitted curve at half-maximal effect; nearly all actives have a fitted effect of over 55% in size
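Chicken DT40 Tdp1-/- cells stably complemented with human TDP1 were seeded at 400 cells/well with DMSO in place of 20 nM camptothecin. After compound pinning, cells grew at least 48 hr at 37 °C; viability read by CellTiter-Glo luminescence.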
* marks the source's active call; other numbers are inactive results; i = inactive; ? = inconclusive; · = no result shown; [ ] = dose if it differs, or a comment. Unless noted, calls follow the shape of the dose curve; as a rule, active = well fitted curve in the direction sought with a large enough effect; inconclusive = small, poorly fitted or top-dose-only effect, or another doubt; inactive = no such curve, though single readings can be large; an effect the other way counts as inactive or inconclusive. Unless noted, % is scaled to controls: 0 for no effect and ±100 for the full control effect.

SMILES | HT1080 IDH1KD tx | IL-1B inflam inh | TDP1 cell CPT | HT1080NT lethal | TDP1 cell noCPT
Cc1ccc(NC(=O)C(Cc2ccccc2)N2C(=O)C3C4CCC(C4)C3C2=O)cc1Cl (stereo not given) | -25% | -11 | ? | -15% | ?
CCCN(CC(=O)Nc1ccccc1C)C(=O)c1ccc(C2SCCS2)cc1 | -3% | -13 | ? | -2% | ?
CC(=O)NCCOc1nc(N2CCCCC2)nc(N2CCCCC2)n1 | 0% | 23 | -25% | -1% | 15µM*
CN(CC(=O)NCC(=O)Nc1ccc(F)cc1)CC(=O)Nc1ccc(Cl)c(C(F)(F)F)c1 | -11% | -72* | -27% | -1% | -19%
NC(N)=Nc1ccc(/C=C2\C=Cc3ccccc32)cc1 | · | · | 11µM* | · | 13µM*
COC(=O)c1ccc(C23CC4(C2)[C@H](CN(Cc2cccnc2)[C@@H]4c2ccccc2)C3c2ccc(C(F)(F)F)cc2)cc1 (stereo not given in full) | -6% | 39 | 23µM* | ? | 13µM*
COc1c(-c2coc3cc4c(cc3c2=O)CC(O)C(C)(C)O4)ccc2c1C=CC(C)(C)O2 (stereo not given) | · | · | 0.046µM* | · | 0.021µM*
Cc1ccc2oc(/N=C(\N)NC(=O)C(C)(C)C)nc2c1 | -7% | · | ? | -12% | ?
CCC(C(=O)NC(=O)NC(C)=O)c1ccccc1 (stereo not given) | · | · | -11% | · | -22%
Cc1sc(NC(=O)CN(C(=O)c2ccccc2F)C2CCCC2)c(C(N)=O)c1C | -17% | -7 | ? | -20% | 16µM*
COc1ccccc1-c1cc(-c2ccccc2)nc(SCC(=O)O)c1C#N | -1% | 30 | ? | -8% | 1%
CCOC(=O)C1=C(COC(=O)CCOc2ccc(OC)cc2)NC(=O)NC1C (stereo not given) | 0% | 19 | -4% | -2% | -5%
Cc1ccc(CNC(=O)CC(C)S(=O)(=O)c2ccc3c(c2)NC(=O)C(C)S3)cc1 (stereo not given) | -20% | 59 | -29% | -9% | ?
CN(CC(=O)NC(=O)NCc1ccccc1)Cc1ccc(Cl)c(Cl)c1 | 0% | 6 | 21µM* | 0% | 29µM*
CCCOc1ccc(C(=O)C(CN2CCOCC2)c2ccccc2)cc1 (stereo not given) | 16µM* | -97* | 13µM* | 18µM* | 8.2µM*
CCOC(=O)N1CCC(N2C(=O)c3ccccc3C2Nc2cc(C)cc(C)c2)CC1 (stereo not given) | -17% | -3 | ? | -8% | 15µM*
Clc1ccc(CON/C=N/c2ncnc3sccc23)cc1 | -15% | -15 | 12µM* | -21% | 12µM*
O=C(C1CCC(Cn2c(=O)c3sccc3n(Cc3cccc(F)c3)c2=O)CC1)N1CCCCC1 (stereo not given) | · | · | ? | · | 5.8µM*
Cc1nc2ccccc2cc1C(=O)NCc1ccccc1 | -6% | 21 | ? | 0% | 13µM*
CC1(C)Oc2ccc3ccc(=O)oc3c2/C(=C/N)C1=O | -15% | -16 | ? | -14% | ?
C=CC1=C2C=C(C3CC3)N(C3CC3)C=C2C(=O)C(C)(OC(=O)c2ccco2)C1=O (stereo not given) | 1% | -1 | ? | 7% | 4%
COc1cc(NC(=O)COc2ccc([N+](=O)[O-])cc2)ccc1NC(=O)c1ccco1 | 6% | ? | -4% | 10% | -8%
C[n+]1cccc(O)c1SCc1ccccc1 | 23µM* | 5 | 5.2µM* | -25% | 4.6µM*
COc1cc(C=Cc2nnc3c4ccccc4cnn23)cc(OC)c1OC | -3% | -29 | 3.3µM* | 6% | 0.82µM*
CC(=O)c1cccc(NC(=O)COC(=O)[C@@H](NC(=O)OCc2ccccc2)C(C)C)c1 | 12% | 30 | 14% | 5% | -6%
SMILES | HT1080 IDH1KD tx | IL-1B inflam inh | TDP1 cell CPT | HT1080NT lethal | TDP1 cell noCPT
COc1cccc(CC(=O)N2CCC(n3nccc3NC(=O)C3CCOC3)CC2)c1 (stereo not given) | 2% | i | 10% | 3% | 4%
Cc1ccc(Cl)cc1NC(=O)c1ccc(-c2nc(CSc3ccccc3)c(C)o2)cc1 | · | · | 9.2µM* | · | 6.5µM*
O=C(NC1CCCC1)C(c1ccccc1)N(C(=O)c1csnn1)c1ccccc1F (stereo not given) | ? | 21 | 0% | -2% | -21%
O=C(Nc1ccc(C(F)(F)F)cc1)c1cc(S(=O)(=O)N2CCCc3ccccc32)ccc1F | · | · | 7.3µM* | · | 10µM*
O=C(Nc1ccccc1N1CCN(C(=O)c2ccccc2)CC1)c1cc(Br)ccc1Cl | -23% | -29 | 18µM* | -15% | 23µM*
Cc1noc(C)c1COc1ccccc1C(=O)N1CCN(S(=O)(=O)c2ccc(C(C)C)cc2)CC1 | 0% | -17 | ? | -4% | 16µM*
COc1ccc(-c2cn3c(n2)sc2cc(C(=O)Nc4cccc(SC)c4)ccc23)cc1 | · | · | 5.2µM* | · | 6.5µM*
COc1ccc(NC(C)=O)cc1NC(=O)CN1CCN(CC(=O)Nc2ccccc2Cl)CC1 | 0% | ? | ? | -3% | 21µM*
CC(=O)C1C(c2ccc(F)cc2)c2c(noc2C)CC1(C)O (stereo not given) | 23% | · | 5% | 19% | 3%
CC(C)N1CCc2c(sc(NC(=O)c3ccc(S(=O)(=O)N(C)CC4CCCO4)cc3)c2C(N)=O)C1 (stereo not given) | 0% | -11 | -25% | 1% | -18%
O=C(Nc1cccc(F)c1)N1CCC2(CCNCC2)CC1 | · | · | -26% | · | ?
C/C(=N\Nc1nc(-c2ccccc2O)nc2ccccc12)c1ccccc1 | 2% | 31 | ? | 14% | 7.3µM*
C[C@H](O)[C@@H]1CN2CCc3c([nH]c4ccccc34)[C@@H]2C[C@@H]1N(C)C(=O)NC1CCCCC1 | -27% | 7 | ? | -10% | ?
O=C(NNC(=O)c1ccccc1[N+](=O)[O-])c1csc(N2CCOCC2)n1 | 0% | 0 | -16% | 0% | 5%
O=C(CCCN1C(=O)/C(=C/c2cccs2)SC1=S)Nc1cccc(O)c1 | 16µM* | -94* | 21µM* | ? | 16µM*
COc1ccc(S(=O)(=O)N2CCN(C(=O)N3CCOCC3)C2C)cc1 (stereo not given) | 11% | -16 | -7% | 14% | -6%
C1=CN2CC=Cc3cc(/C=C/c4ccnc5ccccc45)cc(c32)C1 | · | · | 10µM* | · | 7.1µM*
O=C(NC1CCCCCC1)C1CCN(C(=O)c2cccc(Cl)c2)CC1 | 2% | 4 | -19% | 15% | -2%
O=C(CN1C(=O)c2ccccc2C1=O)Nc1cccc(Cl)c1 | 5% | 15 | -17% | -2% | -8%
